# Reference: PubChem BioAssay (NCATS)
# Inconclusive results are not listed. Entries that show only a call come without a potency. Activity calls are given as the source filed them. Calls come from the whole dose curve; as a rule, active = well fitted cell-killing curve with a large enough effect; inconclusive = small, poorly fitted or top-dose-only effect; inactive = flat fitted curve, though single readings scatter.
# Experiment: qHTS of pediatric cancer cell lines to identify multiple opportunities for drug repurposing: Primary screen for Rh18 cells (AID 1347102); note: nearly all actives have a fitted effect of over 65% in size
# Details: Rh18 rhabdomyosarcoma viability, CellTiter-Glo luminescence, 48 h; series mostly up to 46 µM
# From the text: Drug repurposing or repositioning has been offered as a strategy for drug development in oncology programs. This approach has special potential for childhood cancers and other rare or orphan diseases, where the expected return on new drug development has been a disincentive to pharmaceuticals.
# In this project we exploit the poly-pharmacology of drugs to discover new indications via phenotypic screening of a panel of 19 well-characterized cell lines derived from solid tumors seen in children and adolescents. The goal is to identify approved drugs with previously unrecognized anticancer properties that has the potential to reveal new mechanisms and biological processes involved in carcinogenesis or drug resistance. We employed a titration-based paradigm (quantitative high-throughput screening or qHTS), where all compounds were tested at multiple concentrations for their effect on cell viability. Concentration-response curves (CRCs) were derived directly from the primary screen, and both potency and efficacy values were used to identify compounds with robust bioactivity profiles. We screened the NIH Chemical Genomics Center (NCGC) Pharmaceutical Collection (NPC) and Mechanism Interrogation Plate (MIPE) small molecule collections of approved and investigational compounds against these cell lines; and measured metabolically active cells after 48 hours of compound treatment as a proxy for cell viability.
# Assay Submitter: Nathalia J. Martinez, National Center for Advancing Translational Sciences, National Institutes of Health, Rockville, MD, USA; email: natalia.martinez@nih.gov
# [1] Shen, M et al. Quantitative high-throughput phenotypic screening of pediatric cancer cell lines identifies multiple opportunities for drug repurposing. Oncotarget 2017 Dec 19;9(4):4758-4772. PMID 29435139.
# The cells were obtained from University of North Carolina (UNC), Pediatric Preclinical Testing Program (PPT), and Coriell Institute (CI).
# qHTS cell viability assay:
# Cells were assayed in growth media at a density of 500-1,000 cells/well. Five microliters of cells were dispensed into 1,536-well, white, solid-bottom, TC-treated plates (Greiner Bio One) using a multidrop dispenser and incubated at 37 degrees C, 5% CO2, under a humidified atmosphere for 5 hours. Twenty-three nanoliters of compounds and controls (neutral control DMSO or positive control bortezomib at final concentration of 2.3 µM) were subsequently transferred by Kalypsys pintool. For primary screens, the MIPE collection was tested at 11-point dilutions (final concentrations range from 0.78 nM to 46 µM) and the NPC collection at 8-point dilutions (final concentrations range from 0.59 nM to 46 µM). Compounds tested in follow-up screens were assayed at 11-point dilutions. Cells were incubated for 48 hours, followed by addition of 3 µL of CellTiter-Glo (Promega). After a 15 min incubation at room temperature, samples were analyzed for luminescence intensity using a ViewLux High-throughput CCD imager equipped with clear filters.
# Potency is the fitted concentration of half-maximal effect.
row,Compound,Potency
1,C[C@]12CC[C@H]3[C@@H](CC=C4C[C@@H](O)CC[C@@]43C)[C@@H]1CC[C@@H]2O,inactive
2,CN(C)CCc1c[nH]c2ccccc12,inactive
3,COc1ccc(C(=O)N2CCCC2=O)cc1,inactive
4,Cc1nc2ccccc2c(=O)n1-c1ccccc1Cl,inactive
5,CN1C[C@@H](NS(=O)(=O)N(C)C)C[C@@H]2c3cccc4c3c(cn4C)C[C@H]21,inactive
6,C#C[C@]1(O)C=C[C@H]2[C@@H]3CCC4=CC(=O)CC[C@@H]4[C@H]3CC[C@@]21CC,inactive
7,NCc1cccnc1,inactive
8,Cc1ncc2n1-c1ccc(Cl)cc1C(c1ccccc1F)=NC2,inactive
9,COc1ccc2c(C(=O)c3ccc(Cl)cc3)c(C)n(CC(=O)O)c2c1,inactive
10,COP(=S)(OC)Oc1ccc(Sc2ccc(OP(=S)(OC)OC)cc2)cc1,inactive
11,C[N+]1(C)[C@@H]2CC[C@H]1CC(OC(=O)C(CO)c1ccccc1)C2 (stereo not given in full),inactive
12,Cc1ccc(N=CN(C)C=Nc2ccc(C)cc2C)c(C)c1,inactive
13,NC(=O)CN1CCCC1=O,inactive
14,CN(C)CCc1c[nH]c2ccc(O)cc12,inactive
15,CCOP(=S)(OCC)O/N=C(\C#N)c1ccccc1,inactive
16,CN1C(=O)[C@@H](NC(=O)c2cc3ccccc3[nH]2)N=C(c2ccccc2)c2ccccc21,inactive
17,NC(=O)OCCCc1ccccc1,inactive
18,CC(C)(C)OC(=O)c1ncn2c1[C@@H]1CCCN1C(=O)c1c(Br)cccc1-2,inactive
19,C[C@H]1CNCCc2ccc(Cl)cc21,inactive
20,Nc1ccc(Cl)cc1C(=O)c1ccccc1F,inactive

row,Compound,Potency
1,CN1C2CCC(C)(C)C1CC(OC(=O)C(O)(c1cccs1)c1cccs1)C2 (stereo not given),inactive
2,C[C@]12CC[C@H]3[C@@H](CCC4=CC(=O)CC[C@@]43C)[C@@H]1CC[C@@H]2C(=O)O,inactive
3,CC(Cc1ccccc1)NCCCCl (stereo not given),inactive
4,ClC1=C(Cl)C2(Cl)C(CBr)CC1(Cl)C2(Cl)Cl (stereo not given),inactive
5,CN1CCc2cc(Cl)c(O)cc2[C@H]2c3ccccc3CC[C@@H]21,inactive
6,CCOC(=O)c1ncn2c1CN(C)C(=O)c1c(I)cccc1-2,inactive
7,O=C(O)CCCCCCNC1c2ccccc2CCc2ccccc21,inactive
8,c1ccc2c(c1)Sc1ccccc1N2CC1CN2CCC1CC2 (stereo not given),23.7 µM (active)
9,c1cc2c(c(N3CCNCC3)c1)OCCO2,inactive
10,COC(=O)C1=CCCN(C)C1,inactive
11,CN(C)C(=S)SSC(=S)N(C)C,0.15 µM (active)
12,Nc1ccc(N)cc1,inactive
13,C1CN2CCC1CC2,inactive
14,CC[n+]1c(-c2ccccc2)c2cc(N)ccc2c2ccc(N)cc21,11.9 µM (active)
15,O=C(N[C@H]1N=C(c2ccccc2F)c2cccc3c2N(CC3)C1=O)c1cc2ccccc2[nH]1,inactive
16,COc1cc(C[C@@H](C)N)c(OC)cc1Br,inactive
17,Sc1ccccc1Cl,inactive
18,CCO[C@H]1O[C@@H]2OC3(C)CC[C@H]4[C@H](C)CC[C@@H]([C@H]1C)[C@@]24OO3,inactive
19,O=C(CBr)Nc1ccc(Cl)cc1C(=O)c1ccccc1F,inactive
20,COCC(=O)N(c1c(C)cccc1C)C(C)C(=O)OC (stereo not given),inactive
